We go through 22 compounds from PubChem BioAssay (NCATS).

Records with an inconclusive call do not appear. Entries that show only a call come without a potency. The source made the active and inactive calls. Calls come from the whole dose curve; as a rule, active = well fitted inhibition curve with a large enough effect; inconclusive = small, poorly fitted or top-dose-only effect; inactive = flat fitted curve, though single readings scatter.

This assay has as its system DFO2036. Put plainly: qHTS profiling for inhibitors of Plasmodium falciparum proliferation (AID 504749). Note: nearly all actives have a fitted effect of over 60% in size. Particulars: P. falciparum in erythrocytes, SYBR Green DNA, 72 h; series mostly up to 28.7 µM. In short, it runs like this:
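Readout was DNA-dye fluorescence from lysed cultures, ex 485/em 535 nm. Parasitized red cells had grown 72 h with compound; data scaled between 0.29 uM artemisinin and DMSO wells and corrected using vehicle-only plates.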
On the technique in general: qHTS replaces the single test concentration by a dilution series.
As for `CC(C)C(=O)Nc1ccc([N+](=O)[O-])c(C(F)(F)F)c1`, the Potency result was “inactive”.
The entry for `NC(=O)NO` is “inactive”.
`CCOC(=O)C(C)(C)Oc1ccc(Cl)cc1`: the Potency result is “inactive”.
The entry for `CC(CCc1ccc(O)cc1)NCCc1ccc(O)c(O)c1` (configuration not stated) is “inactive”.
With `Cc1cn([C@H]2C[C@H](N=[N+]=[N-])[C@@H](CO)O2)c(=O)[nH]c1=O` the entry was “inactive”; with `Cc1cc(C(C)(C)C)c(O)c(C)c1CC1=NCCN1`, “inactive”; with `NS(=O)(=O)c1cc2c(cc1Cl)NCNS2(=O)=O`, “inactive”.
With `CCOC(=O)c1ncn2c1CN(C)C(=O)c1cc(F)ccc1-2` the entry was “inactive”; with `COC(=O)Nc1nc2ccc(C(=O)c3cccs3)cc2[nH]1`, “inactive”; with `Clc1ccc2nsnc2c1NC1=NCCN1`, “inactive”.
Consider `Cn1c(=O)c2c(ncn2C)n(C)c1=O`, for which the Potency result is “inactive”.
With `CC(C)Cc1ccc(C(C)C(=O)O)cc1` (configuration not stated) the entry was “inactive”.
With `Cn1cnc2c1c(=O)[nH]c(=O)n2C` the entry was “inactive”; with `Cn1c(=O)c2[nH]cnc2n(C)c1=O`, “inactive”.
`NCCCCCC(=O)O`: the Potency result was “inactive”.
With `CC(C)(Oc1ccc(C2CC2(Cl)Cl)cc1)C(=O)O` (configuration not stated) the entry was “inactive”; with `CN1C(C(=O)Nc2ccccn2)=C(O)c2ccccc2S1(=O)=O`, “inactive”.
The entry for `N[C@@H](Cc1c[nH]c2ccc(O)cc12)C(=O)O` is “inactive”; for `COc1cc2c(c(OC)c1OC)-c1ccc(OC)c(=O)cc1[C@@H](NC(C)=O)CC2` it is “inactive”.
The entry for `Cc1cc(C(C)(C)C)cc(C)c1CC1=NCCN1` is “inactive”.
For `Cc1cnc(C(=O)NCCc2ccc(S(=O)(=O)NC(=O)NC3CCCCC3)cc2)cn1`, the Potency entry is “inactive”.
The entry for `CN1CCN2c3ccccc3Cc3ccccc3C2C1` (configuration not stated) is “inactive”.
